According to PubChem BioAssay (NCATS):
Records with an inconclusive call do not appear. Activity calls are given as the source filed them. The call rests on the fitted dose curve; in most records, active means well fitted curve in the direction sought with a large enough effect; inconclusive means small, poorly fitted or top-dose-only effect, or another doubt; inactive means no such curve, though single readings can be large; an effect the other way counts as inactive or inconclusive.

Legend:
MKL-2 = assay: qHTS assay to identify novel small-molecules to repurpose for Merkel cell carcinoma treatment (AID 1296009); settings: MCC and control cell lines, CellTiter-Glo viability, 72 h; series mostly up to 46 µM; further: nearly all actives have a fitted effect of over 60% in size
Method in brief: (§1)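 After compound transfer in DMSO, plates were kept 72 hr at 37 degree celsius. Luminescent ATP signal from CellTiter-Glo served as viability measure, normalized against DMSO and no-cell controls.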

UISO = assay: as above; settings: MCC and control cell lines, CellTiter-Glo viability, 72 h; series mostly up to 46 µM
Method in brief: as §1

WaGa = assay: as above; settings: MCC and control cell lines, CellTiter-Glo viability, 72 h; series mostly up to 46 µM
Method in brief: as §1

C33A = assay: Primary qHTS to identify gynecologic anti-cancer compounds using libraries of approved drugs and bioactive compounds (AID 1345084); settings: Gynecologic cancer cell panel viability, ATPlite luminescence, 48 h; series mostly up to 57.5 µM; further: nearly all actives have a fitted effect of over 55% in size
Method in brief: (§2)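 Five-point cytotoxicity, 48 h drug exposure at 37 C, 5% CO2, on cells seeded 16 h beforehand. ATP content read by ATPlite luminescence.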

CAOV3 = assay: as above; settings: Gynecologic cancer cell panel viability, ATPlite luminescence, 48 h; series mostly up to 57.5 µM
Method in brief: as §2

CASKI = assay: as above; settings: Gynecologic cancer cell panel viability, ATPlite luminescence, 48 h; series mostly up to 57.5 µM
Method in brief: as §2

Es-2 = assay: as above; settings: Gynecologic cancer cell panel viability, ATPlite luminescence, 48 h; series mostly up to 57.5 µM
Method in brief: as §2

Hek293T = assay: as above; settings: Gynecologic cancer cell panel viability, ATPlite luminescence, 48 h, control line for the selectivity index; series mostly up to 57.5 µM
Method in brief: as §2

JEG-3 = assay: as above; settings: Gynecologic cancer cell panel viability, ATPlite luminescence, 48 h; series mostly up to 57.5 µM
Method in brief: as §2

OV90 = assay: as above; settings: Gynecologic cancer cell panel viability, ATPlite luminescence, 48 h; series mostly up to 57.5 µM
Method in brief: as §2

PA-1 = assay: as above; settings: Gynecologic cancer cell panel viability, ATPlite luminescence, 48 h; series mostly up to 57.5 µM
Method in brief: as §2

SKOV3 = assay: as above; settings: Gynecologic cancer cell panel viability, ATPlite luminescence, 48 h; series mostly up to 57.5 µM
Method in brief: as §2

Tov-21-G = assay: as above; settings: Gynecologic cancer cell panel viability, ATPlite luminescence, 48 h; series mostly up to 57.5 µM
Method in brief: as §2

Tov112D = assay: as above; settings: Gynecologic cancer cell panel viability, ATPlite luminescence, 48 h; series mostly up to 57.5 µM
Method in brief: as §2

[1] = Drug repurposing screens with cells derived from glioblastoma tumor samples (AID 1345199); settings: GBM patient neurospheres viability, ATP luminescence, 48 h; further: nearly all actives have a fitted effect of over 40% in size; further: potency means the concentration at half of the fitted maximal effect
Method in brief: (§3)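 Four patient lines of CD133+ GBM neurospheres were screened at several concentrations; hits were retested in those lines plus three slower-growing GBM lines, using 48-hour treatment and ATP-based viability.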

astro = assay: as above; settings: viability, ATP luminescence, 48 h; series mostly up to 45.9 µM
Method in brief: as §3

HeLa = assay: Primary qHTS to identify gynecologic anti-cancer compounds using libraries of approved drugs and bioactive compounds (AID 1345084); settings: Gynecologic cancer cell panel viability, ATPlite luminescence, 48 h; series mostly up to 57.5 µM; further: nearly all actives have a fitted effect of over 55% in size
Method in brief: as §2

[2] = at 45.9 µM (top of the series), tumour line B
[3] = at 45.9 µM (top of the series), tumour line D
[4] = at 46 µM (top of the series), tumour line A
[5] = at 46.1 µM (top of the series), tumour line C
[6] = at 20 µM (top of the series), tumour line C
[7] = at 21.2 µM (top of the series), tumour line B
[8] = at 21.2 µM (top of the series), tumour line D
On the % scale 0 is the no-effect control and ±100 the full control effect.

CN1C(=O)CC[C@H]1c1cccnc1
inactive: Potency (MKL-2) | Potency (UISO) | Potency (WaGa) | Potency (C33A) | Potency (CAOV3) | Potency (CASKI) | Potency (Es-2) | Potency (Hek293T) | Potency (JEG-3) | Potency (OV90) | Potency (PA-1) | Potency (SKOV3) | Potency (Tov-21-G) | Potency (Tov112D) | activity, negative = cell killing [1, 2] -1.32% | activity, negative = cell killing [1, 3] -18.5% | activity, negative = cell killing [1, 4] -11.4% | activity, negative = cell killing [1, 5] -34.2% | Potency (astro)

Brc1c(NC2=NCCN2)ccc2nccnc12
inactive: Potency (MKL-2) | Potency (UISO) | Potency (WaGa) | Potency (C33A) | Potency (CAOV3) | Potency (CASKI) | Potency (Es-2) | Potency (HeLa) | Potency (Hek293T) | Potency (JEG-3) | Potency (OV90) | Potency (PA-1) | Potency (SKOV3) | Potency (Tov-21-G) | Potency (Tov112D) | activity, negative = cell killing [1, 2] -5.79% | activity, negative = cell killing [1, 3] -4.16% | activity, negative = cell killing [1, 5] 4.36% | Potency (astro)

CCn1ccnc1CC1COc2ccccc2O1 (stereo unspecified)
inactive: Potency (MKL-2) | Potency (UISO) | Potency (WaGa) | Potency (C33A) | Potency (CAOV3) | Potency (CASKI) | Potency (Es-2) | Potency (HeLa) | Potency (Hek293T) | Potency (JEG-3) | Potency (OV90) | Potency (PA-1) | Potency (SKOV3) | Potency (Tov-21-G) | Potency (Tov112D) | activity, negative = cell killing [1, 2] -17.6% | activity, negative = cell killing [1, 3] -4.46% | activity, negative = cell killing [1, 5] -8.32% | Potency (astro)

CN(C)CC[C@@H](c1ccc(Br)cc1)c1ccccn1
active: Potency ([1]; tumour line A) 11.2 µM
inactive: Potency (MKL-2) | Potency (UISO) | Potency (WaGa) | Potency (C33A) | Potency (CAOV3) | Potency (CASKI) | Potency (Es-2) | Potency (HeLa) | Potency (Hek293T) | Potency (JEG-3) | Potency (PA-1) | Potency (SKOV3) | Potency (Tov-21-G) | Potency (Tov112D) | activity, negative = cell killing [1, 2] -11% | activity, negative = cell killing [1, 5] 2.86%

CCn1cc(C(=O)O)c(=O)c2cc3c(cc21)OCO3
inactive: Potency (MKL-2) | Potency (UISO) | Potency (WaGa) | Potency (C33A) | Potency (CAOV3) | Potency (CASKI) | Potency (Es-2) | Potency (HeLa) | Potency (Hek293T) | Potency (JEG-3) | Potency (OV90) | Potency (PA-1) | Potency (SKOV3) | Potency (Tov-21-G) | Potency (Tov112D) | activity, negative = cell killing [1, 2] -1.33% | activity, negative = cell killing [1, 3] -1.7% | activity, negative = cell killing [1, 4] -12.9% | activity, negative = cell killing [1, 5] -10% | Potency (astro)

Cc1cccc(C)c1NC(=O)C(C)N (stereo unspecified)
inactive: Potency (MKL-2) | Potency (UISO) | Potency (WaGa) | Potency (C33A) | Potency (CAOV3) | Potency (CASKI) | Potency (Es-2) | Potency (HeLa) | Potency (Hek293T) | Potency (JEG-3) | Potency (OV90) | Potency (PA-1) | Potency (SKOV3) | Potency (Tov-21-G) | Potency (Tov112D) | activity, negative = cell killing [1, 6] 6.4% | activity, negative = cell killing [1, 7] -16.9% | activity, negative = cell killing [1, 8] 1.82% | Potency (astro)

CC(C)(C)NCC(O)c1cc(O)cc(O)c1 (stereo unspecified)
inactive: Potency (MKL-2) | Potency (UISO) | Potency (WaGa) | Potency (C33A) | Potency (CAOV3) | Potency (CASKI) | Potency (Es-2) | Potency (HeLa) | Potency (Hek293T) | Potency (JEG-3) | Potency (PA-1) | Potency (SKOV3) | Potency (Tov-21-G) | Potency (Tov112D) | activity, negative = cell killing [1, 2] 0.586% | activity, negative = cell killing [1, 3] -16.8% | activity, negative = cell killing [1, 4] -15.6% | activity, negative = cell killing [1, 5] -15.7% | Potency (astro)

CCCNC(C)C(=O)Nc1ccccc1C (stereo unspecified)
inactive: Potency (MKL-2) | Potency (UISO) | Potency (WaGa) | Potency (C33A) | Potency (CAOV3) | Potency (CASKI) | Potency (Es-2) | Potency (HeLa) | Potency (Hek293T) | Potency (JEG-3) | Potency (OV90) | Potency (PA-1) | Potency (SKOV3) | Potency (Tov-21-G) | Potency (Tov112D) | activity, negative = cell killing [1, 2] -20% | activity, negative = cell killing [1, 3] -8.5% | activity, negative = cell killing [1, 5] -15.8% | Potency (astro)

CC(=O)[C@@]1(O)CC[C@H]2[C@@H]3CCC4=CC(=O)CC[C@]4(C)[C@H]3CC[C@@]21C
inactive: Potency (MKL-2) | Potency (UISO) | Potency (WaGa) | Potency (C33A) | Potency (CAOV3) | Potency (CASKI) | Potency (Es-2) | Potency (Hek293T) | Potency (JEG-3) | Potency (OV90) | Potency (PA-1) | Potency (SKOV3) | Potency (Tov-21-G) | Potency (Tov112D) | activity, negative = cell killing [1, 2] -19.9% | activity, negative = cell killing [1, 3] -29.7% | activity, negative = cell killing [1, 5] -20.5%

COc1ccc(CCN(C)CCCC(C#N)(c2cc(OC)c(OC)c(OC)c2)C(C)C)cc1OC (stereo unspecified)
inactive: Potency (MKL-2) | Potency (UISO) | Potency (WaGa) | Potency (C33A) | Potency (CAOV3) | Potency (CASKI) | Potency (Es-2) | Potency (HeLa) | Potency (Hek293T) | Potency (JEG-3) | Potency (OV90) | Potency (SKOV3) | Potency (Tov-21-G) | Potency (Tov112D) | activity, negative = cell killing [1, 2] -13.5% | activity, negative = cell killing [1, 5] -13.9%
active: Potency ([1]; tumour line A) 14.1 µM

c1cnc(N2CCN(Cc3ccc4c(c3)OCO4)CC2)nc1
inactive: Potency (MKL-2) | Potency (UISO) | Potency (WaGa) | Potency (C33A) | Potency (CAOV3) | Potency (CASKI) | Potency (Es-2) | Potency (Hek293T) | Potency (JEG-3) | Potency (OV90) | Potency (PA-1) | Potency (SKOV3) | Potency (Tov-21-G) | Potency (Tov112D) | activity, negative = cell killing [1, 2] -3.93% | activity, negative = cell killing [1, 3] -6.17% | activity, negative = cell killing [1, 5] -21.6%

C(=C\c1ccccc1)/CN1CCN(C(c2ccccc2)c2ccccc2)CC1
active: Potency ([1]; tumour line A) 7.08 µM
inactive: Potency (MKL-2) | Potency (UISO) | Potency (WaGa) | Potency (C33A) | Potency (CAOV3) | Potency (CASKI) | Potency (Es-2) | Potency (HeLa) | Potency (Hek293T) | Potency (JEG-3) | Potency (OV90) | Potency (PA-1) | Potency (Tov-21-G) | Potency (Tov112D) | activity, negative = cell killing [1, 6] -1.05% | activity, negative = cell killing [1, 7] -13.5% | activity, negative = cell killing [1, 8] -14% | Potency (astro)
